Measurements taken from the supplement of paper PMC10849652.
About 7,900 targets were measured; listed, in parts, are those with a hit and a random draw of the rest. About 0.6% of all pairs of compound and target were hits. Values without a mark were called inactive.

Compound: NCC(=O)Nc1ccc(-n2nc(C(F)(F)F)cc2-c2ccc3c(ccc4ccccc43)c2)cc1
Experiment: log2 fold change, soluble protein after heating vs DMSO (PISA); higher = thermal stabilisation; K562 cells, 10 uM, 30 min; active = over 0.2 and 3.5 SD of the protein, either way, in both replicates (recomputed)
How it was run: (§1)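 Aliquots of K562 cells (2×10^6 cells/mL) treated with 10 μM compound for 30 min were heated for 3 min over 48°C-58°C. After pooling and extraction in PBS with 0.5% NP-40 at 4°C, soluble protein from a 21,000xg, 90 min spin was quantified by TMTpro 16plex LC-MS/MS with channel sums equalised. Thermal stability is expressed against control samples, from duplicates, as a log2 fold change.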

UniProt O95359, sequence (O95359 whole entry, looked up): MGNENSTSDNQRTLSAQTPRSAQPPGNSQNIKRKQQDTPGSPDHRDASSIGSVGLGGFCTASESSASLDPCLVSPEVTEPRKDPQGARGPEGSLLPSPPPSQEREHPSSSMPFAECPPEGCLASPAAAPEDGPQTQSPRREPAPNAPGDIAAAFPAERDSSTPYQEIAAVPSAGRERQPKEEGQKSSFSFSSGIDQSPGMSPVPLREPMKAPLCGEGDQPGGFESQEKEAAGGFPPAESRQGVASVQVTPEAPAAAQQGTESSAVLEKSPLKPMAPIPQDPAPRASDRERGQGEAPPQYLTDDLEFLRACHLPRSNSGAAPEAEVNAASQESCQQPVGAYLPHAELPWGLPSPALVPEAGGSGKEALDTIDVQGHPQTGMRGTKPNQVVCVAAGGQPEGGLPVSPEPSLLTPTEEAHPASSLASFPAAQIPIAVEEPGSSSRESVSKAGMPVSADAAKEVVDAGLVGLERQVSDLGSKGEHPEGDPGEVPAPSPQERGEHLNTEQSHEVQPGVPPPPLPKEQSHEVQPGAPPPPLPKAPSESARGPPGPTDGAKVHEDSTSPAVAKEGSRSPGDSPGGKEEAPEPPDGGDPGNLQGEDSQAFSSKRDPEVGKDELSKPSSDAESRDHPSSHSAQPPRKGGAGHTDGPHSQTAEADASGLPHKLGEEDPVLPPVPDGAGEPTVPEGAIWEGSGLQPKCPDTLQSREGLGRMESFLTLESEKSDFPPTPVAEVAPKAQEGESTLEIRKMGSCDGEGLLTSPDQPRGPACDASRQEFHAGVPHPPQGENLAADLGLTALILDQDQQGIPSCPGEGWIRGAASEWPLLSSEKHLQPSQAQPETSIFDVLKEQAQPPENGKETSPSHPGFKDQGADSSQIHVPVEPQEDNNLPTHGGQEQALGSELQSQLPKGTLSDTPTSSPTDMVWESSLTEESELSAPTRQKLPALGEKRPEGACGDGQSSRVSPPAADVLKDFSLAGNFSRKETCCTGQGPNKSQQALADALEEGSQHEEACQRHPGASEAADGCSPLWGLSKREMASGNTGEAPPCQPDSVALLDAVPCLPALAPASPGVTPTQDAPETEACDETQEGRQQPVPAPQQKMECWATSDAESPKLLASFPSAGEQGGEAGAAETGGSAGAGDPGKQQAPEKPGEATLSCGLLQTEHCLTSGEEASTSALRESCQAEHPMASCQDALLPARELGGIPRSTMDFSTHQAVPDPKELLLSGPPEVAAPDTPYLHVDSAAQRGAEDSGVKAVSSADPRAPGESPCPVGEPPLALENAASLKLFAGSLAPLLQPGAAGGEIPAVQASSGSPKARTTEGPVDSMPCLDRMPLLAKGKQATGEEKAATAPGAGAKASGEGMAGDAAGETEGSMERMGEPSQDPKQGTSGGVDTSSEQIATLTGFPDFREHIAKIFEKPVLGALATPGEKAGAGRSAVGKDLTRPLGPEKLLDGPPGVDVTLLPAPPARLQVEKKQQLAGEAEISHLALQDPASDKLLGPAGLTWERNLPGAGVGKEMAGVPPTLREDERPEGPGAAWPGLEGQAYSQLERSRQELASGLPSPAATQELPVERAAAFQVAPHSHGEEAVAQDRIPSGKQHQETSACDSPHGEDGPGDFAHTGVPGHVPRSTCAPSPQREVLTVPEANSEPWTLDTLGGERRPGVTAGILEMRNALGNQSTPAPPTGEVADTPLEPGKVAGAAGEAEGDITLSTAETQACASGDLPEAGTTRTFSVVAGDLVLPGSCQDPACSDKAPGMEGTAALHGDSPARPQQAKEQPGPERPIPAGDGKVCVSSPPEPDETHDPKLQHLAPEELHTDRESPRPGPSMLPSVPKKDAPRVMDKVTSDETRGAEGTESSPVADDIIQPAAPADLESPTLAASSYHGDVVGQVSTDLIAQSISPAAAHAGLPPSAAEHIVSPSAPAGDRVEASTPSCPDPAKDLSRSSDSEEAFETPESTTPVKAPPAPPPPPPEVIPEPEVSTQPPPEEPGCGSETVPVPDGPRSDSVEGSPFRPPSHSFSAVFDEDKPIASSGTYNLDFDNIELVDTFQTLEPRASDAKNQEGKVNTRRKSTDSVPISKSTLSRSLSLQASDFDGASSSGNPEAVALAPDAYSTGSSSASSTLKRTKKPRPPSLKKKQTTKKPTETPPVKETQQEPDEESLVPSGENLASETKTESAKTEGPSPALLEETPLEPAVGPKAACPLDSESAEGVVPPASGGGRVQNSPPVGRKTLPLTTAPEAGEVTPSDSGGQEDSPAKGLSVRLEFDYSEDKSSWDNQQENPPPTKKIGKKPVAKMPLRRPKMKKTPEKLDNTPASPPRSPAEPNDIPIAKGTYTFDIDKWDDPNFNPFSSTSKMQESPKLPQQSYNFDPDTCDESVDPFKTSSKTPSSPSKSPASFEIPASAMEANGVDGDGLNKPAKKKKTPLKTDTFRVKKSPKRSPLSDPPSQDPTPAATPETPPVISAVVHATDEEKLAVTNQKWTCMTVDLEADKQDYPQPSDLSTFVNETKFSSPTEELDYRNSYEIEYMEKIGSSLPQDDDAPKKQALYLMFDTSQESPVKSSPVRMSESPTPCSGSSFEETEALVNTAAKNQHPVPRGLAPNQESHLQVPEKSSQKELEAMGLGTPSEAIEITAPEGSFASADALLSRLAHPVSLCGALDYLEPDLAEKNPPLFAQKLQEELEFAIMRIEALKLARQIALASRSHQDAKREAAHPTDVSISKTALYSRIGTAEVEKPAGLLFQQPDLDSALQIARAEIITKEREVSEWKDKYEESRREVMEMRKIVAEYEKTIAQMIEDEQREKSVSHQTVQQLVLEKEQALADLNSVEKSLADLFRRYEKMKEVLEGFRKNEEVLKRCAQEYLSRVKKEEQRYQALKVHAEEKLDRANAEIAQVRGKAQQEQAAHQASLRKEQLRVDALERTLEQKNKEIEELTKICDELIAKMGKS
UniProt Q969Z0, sequence (Q969Z0 whole entry, looked up): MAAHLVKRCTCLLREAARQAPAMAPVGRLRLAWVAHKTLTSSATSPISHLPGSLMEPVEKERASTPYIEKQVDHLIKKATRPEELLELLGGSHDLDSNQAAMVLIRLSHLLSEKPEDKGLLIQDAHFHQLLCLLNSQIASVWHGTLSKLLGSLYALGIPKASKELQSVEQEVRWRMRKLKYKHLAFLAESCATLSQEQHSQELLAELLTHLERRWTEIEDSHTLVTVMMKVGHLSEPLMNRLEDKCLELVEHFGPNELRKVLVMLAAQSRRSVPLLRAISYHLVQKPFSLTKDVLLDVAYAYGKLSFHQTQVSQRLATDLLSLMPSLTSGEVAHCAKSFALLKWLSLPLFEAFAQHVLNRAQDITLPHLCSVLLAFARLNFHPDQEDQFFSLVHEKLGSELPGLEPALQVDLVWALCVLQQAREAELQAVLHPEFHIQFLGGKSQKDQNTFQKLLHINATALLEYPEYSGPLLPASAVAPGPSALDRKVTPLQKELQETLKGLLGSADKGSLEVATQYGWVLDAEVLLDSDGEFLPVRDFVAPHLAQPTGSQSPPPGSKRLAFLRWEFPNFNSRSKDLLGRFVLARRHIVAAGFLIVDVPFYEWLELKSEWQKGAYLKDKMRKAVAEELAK
UniProt Q9NZ01, sequence (Q9NZ01 whole entry, looked up): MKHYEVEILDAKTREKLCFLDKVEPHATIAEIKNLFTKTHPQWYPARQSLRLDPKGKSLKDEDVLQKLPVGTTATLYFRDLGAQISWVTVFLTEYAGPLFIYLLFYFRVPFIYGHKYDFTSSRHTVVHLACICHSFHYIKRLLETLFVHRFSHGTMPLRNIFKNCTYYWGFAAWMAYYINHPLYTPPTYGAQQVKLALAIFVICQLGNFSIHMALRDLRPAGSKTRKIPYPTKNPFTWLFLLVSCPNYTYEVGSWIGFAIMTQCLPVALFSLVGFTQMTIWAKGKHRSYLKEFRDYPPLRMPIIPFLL
UniProt O75494, sequence (O75494 whole entry, looked up): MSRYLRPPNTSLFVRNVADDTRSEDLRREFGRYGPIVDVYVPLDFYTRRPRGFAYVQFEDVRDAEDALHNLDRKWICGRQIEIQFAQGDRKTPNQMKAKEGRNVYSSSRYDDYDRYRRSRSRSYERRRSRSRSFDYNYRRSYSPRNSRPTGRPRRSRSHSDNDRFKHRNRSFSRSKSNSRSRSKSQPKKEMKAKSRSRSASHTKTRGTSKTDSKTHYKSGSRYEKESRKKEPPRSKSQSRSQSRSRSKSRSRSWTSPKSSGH
UniProt P55061, sequence (P55061 whole entry, looked up): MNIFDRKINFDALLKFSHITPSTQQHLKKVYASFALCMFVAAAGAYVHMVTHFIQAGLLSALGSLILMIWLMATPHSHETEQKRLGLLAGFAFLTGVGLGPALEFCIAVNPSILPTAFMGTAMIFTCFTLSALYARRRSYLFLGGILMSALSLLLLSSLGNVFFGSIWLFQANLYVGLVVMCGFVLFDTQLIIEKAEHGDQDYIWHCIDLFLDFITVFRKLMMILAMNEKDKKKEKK
UniProt P78382, sequence (P78382 whole entry, looked up): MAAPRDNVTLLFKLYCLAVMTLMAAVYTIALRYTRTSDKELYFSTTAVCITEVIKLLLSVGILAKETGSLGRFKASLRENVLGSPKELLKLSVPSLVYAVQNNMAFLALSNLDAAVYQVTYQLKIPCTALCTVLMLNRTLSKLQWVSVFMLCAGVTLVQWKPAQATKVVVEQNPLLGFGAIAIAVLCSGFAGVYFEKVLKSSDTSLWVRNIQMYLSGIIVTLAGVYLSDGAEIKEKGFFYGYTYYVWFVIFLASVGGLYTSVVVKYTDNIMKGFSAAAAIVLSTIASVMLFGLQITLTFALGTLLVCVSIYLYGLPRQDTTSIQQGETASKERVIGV
UniProt Q9NRS6, sequence (Q9NRS6 whole entry, looked up): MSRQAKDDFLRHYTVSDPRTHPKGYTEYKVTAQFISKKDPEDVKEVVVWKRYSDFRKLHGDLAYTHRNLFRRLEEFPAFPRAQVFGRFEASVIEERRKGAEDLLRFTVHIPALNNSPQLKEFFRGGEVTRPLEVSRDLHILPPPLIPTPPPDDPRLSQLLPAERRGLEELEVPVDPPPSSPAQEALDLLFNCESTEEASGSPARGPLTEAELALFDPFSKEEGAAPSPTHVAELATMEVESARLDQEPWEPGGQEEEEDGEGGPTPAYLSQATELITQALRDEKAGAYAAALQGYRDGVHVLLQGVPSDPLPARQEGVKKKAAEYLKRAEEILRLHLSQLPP

| Target | log2 fold change |
| --- | --- |
| TCERG1 (UniProt O14776) | -0.112 |
| SPCS2 (UniProt Q15005) | 0.143 |
| TK1 (UniProt K7ERV3) | 0.022 |
| SP3 (UniProt Q02447) | 0.025 |
| STARD3 (UniProt Q14849) | -0.073 |
| SRSF6 (UniProt Q13247) | 0.032 |
| SPTBN1 (UniProt Q01082) | -0.016 |
| SNX15 (UniProt Q9NRS6) | -0.133 |
| SLC29A3 (UniProt Q9BZD2) | 0.04 |
| SRSF11 (UniProt Q05519) | -0.074 |
| SLC35B4 (UniProt Q969S0) | -0.072 |
| SLC27A2 (UniProt O14975) | -0.047 |
| SPPL2B (UniProt Q8TCT7) | -0.016 |
| SMPD4 isoform 4 (UniProt Q9NXE4) | -0.059 |
| SLC9A6 isoform 2 (UniProt Q92581) | -0.02 |
| TGFBI (UniProt Q15582) | -0.116 |
| TACC2 (UniProt O95359) | -0.187 |
| STXBP5 (UniProt Q5T5C0) | -0.033 |
| STOM (UniProt P27105) | -0.019 |

| Target | log2 fold change |
| --- | --- |
| SRSF7 (UniProt Q16629) | 0.027 |
| SYNE2 isoform 2 (UniProt Q8WXH0) | -0.134 |
| SLC38A9 (UniProt Q8NBW4) | -0.025 |
| TBRG4 (UniProt Q969Z0) | -0.255 |
| SMARCA4 (UniProt P51532) | -0.201 |
| TFR2 (UniProt Q9UP52) | 0.007 |
| TECR (UniProt Q9NZ01) | -0.048 |
| SRSF10 (UniProt O75494) | 0.063 |
| TBC1D5 isoform 2 (UniProt Q92609) | -0.058 |
| SRP68 (UniProt Q9UHB9) | -0.035 |
| SYMPK (UniProt Q92797) | -0.08 |
| STEAP3 isoform 2 (UniProt Q658P3) | -0.006 |
| SLC25A4 (UniProt P12235) | -0.006 |
| SLC39A11 (UniProt Q8N1S5) | 0.024 |
| TMBIM6 isoform 2 (UniProt P55061) | -0.015 |
| SMDT1 (UniProt Q9H4I9) | -0.039 |
| SLC35A1 (UniProt P78382) | 0.1 |
| TIPRL (UniProt O75663) | -0.068 |

Compound: Nc1ccccc1NC(=O)c1ccc(CNC(=O)OCc2cccnc2)cc1 [entinostat]
Experiment: as above
How it was run: as §1

| Target | log2 fold change |
| --- | --- |
| TCERG1 (UniProt O14776) | 0.159 |
| SPCS2 (UniProt Q15005) | 0.016 |
| TK1 (UniProt K7ERV3) | -0.071 |
| SP3 (UniProt Q02447) | 0.027 |
| STARD3 (UniProt Q14849) | 0.004 |
| SRSF6 (UniProt Q13247) | -0.082 |
| SPTBN1 (UniProt Q01082) | 0.011 |
| SNX15 (UniProt Q9NRS6) | 0.061 |
| SLC29A3 (UniProt Q9BZD2) | -0.022 |
| SRSF11 (UniProt Q05519) | 0.018 |
| SLC35B4 (UniProt Q969S0) | -0.002 |
| SLC27A2 (UniProt O14975) | -0.023 |
| SPPL2B (UniProt Q8TCT7) | -0.052 |
| SMPD4 isoform 4 (UniProt Q9NXE4) | 0.033 |
| SLC9A6 isoform 2 (UniProt Q92581) | -0.017 |
| TGFBI (UniProt Q15582) | 0.056 |
| TACC2 (UniProt O95359) | 0.035 |
| STXBP5 (UniProt Q5T5C0) | -0.011 |
| STOM (UniProt P27105) | -0.003 |

| Target | log2 fold change |
| --- | --- |
| SRSF7 (UniProt Q16629) | -0.079 |
| SYNE2 isoform 2 (UniProt Q8WXH0) | -0.125 |
| SLC38A9 (UniProt Q8NBW4) | 0.034 |
| TBRG4 (UniProt Q969Z0) | 0.214 |
| SMARCA4 (UniProt P51532) | 0.012 |
| TFR2 (UniProt Q9UP52) | 0.007 |
| TECR (UniProt Q9NZ01) | 0.042 |
| SRSF10 (UniProt O75494) | -0.047 |
| TBC1D5 isoform 2 (UniProt Q92609) | 0.029 |
| SRP68 (UniProt Q9UHB9) | 0.101 |
| SYMPK (UniProt Q92797) | 0.025 |
| STEAP3 isoform 2 (UniProt Q658P3) | 0.008 |
| SLC25A4 (UniProt P12235) | -0.019 |
| SLC39A11 (UniProt Q8N1S5) | -0.016 |
| TMBIM6 isoform 2 (UniProt P55061) | 0.044 |
| SMDT1 (UniProt Q9H4I9) | 0.01 |
| SLC35A1 (UniProt P78382) | -0.065 |
| TIPRL (UniProt O75663) | 0.033 |
